Hits are enriched below; roughly 4.1% of the tested compounds scored in any of these assays.
hcDAF12 agonist – H. contortus DAF-12 activation, primary screen; 370,000 tested, 1.4% active; activation, % at 6.8 µM; HEK293 hcDAF-12 lit1-tk-luc reporter, luminescence; 0% DMSO, 100% Δ7-dafachronic acid; AID 652067;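 active = activation above the mean of all tested compounds plus 3 SD, cut at about 5.5% in these data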;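 note: 100% = response to 3 µM Δ7-dafachronic acid high control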
DAX1 inh-1 – blocks DAX1 repression of SF-1 activated StAR promoter | AID 652010 | inhibition, % at 6.8 µM | HEK293T StAR-luciferase reporter, SF-1/DAX-1 repression relief | 370,000 tested, 1.1% active;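 active = inhibition above the mean over all tested compounds plus 3 SD, cut at about 3.6% in these data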;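 note: 0% = DAX-1 cells with DMSO and 100% = cells lacking DAX-1 with DMSO; higher inhibition means more luminescence from relief of DAX-1 repression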
ssDAF-12 act – activators of S. stercoralis DAF-12 nuclear receptor; HEK293 ssDAF-12/GRIP1 lit1-tk-luc reporter, luminescence; % of 3 µM dafachronic acid response; activation, % at 6.8 µM; 370,000 tested, 1% active;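 active = activation above the mean over all tested compounds plus 3 SD, cut at about 0.9% in these data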;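 note: 0% = DMSO-only wells and 100% = 3 µM delta7-dafachronic acid wells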
DAX1 inh-2 – NR0B1 (DAX1) inhibition; HEK293 Gal4-DAX1 luciferase reporter, luminescence; inhibition, % at 6.75 µM; 340,000 tested, 0.99% active; AID 504766;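 active = inhibition above the mean over all tested compounds plus 3 SD, cut at about 4.2% in these data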;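 note: 0% = DAX1-transfected cells with DMSO and 100% = empty-vector control cells with DMSO; inhibition shows as a rise in luminescence from relieved DAX1 repression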
Target sequence (P51843 207-470 limits assumed): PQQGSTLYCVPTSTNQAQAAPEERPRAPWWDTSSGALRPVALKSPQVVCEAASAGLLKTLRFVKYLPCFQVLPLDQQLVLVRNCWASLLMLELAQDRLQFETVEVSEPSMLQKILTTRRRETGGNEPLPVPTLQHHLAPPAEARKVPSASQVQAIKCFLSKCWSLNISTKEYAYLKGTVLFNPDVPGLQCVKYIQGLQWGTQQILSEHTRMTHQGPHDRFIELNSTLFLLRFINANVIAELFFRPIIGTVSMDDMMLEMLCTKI
hgDAF12 agonist – agonists of H. glycines DAF-12 nuclear receptor; HEK293 GAL4-hgDAF12 UAS-luciferase reporter, agonist luminescence; normalized to butyrate control; activation, % at 6.8 µM; 370,000 tested, 1.8% active; AID 687014;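 active = activation above a cutoff set at the mean of all screened compounds plus 3 SD, cut at about 10% in these data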;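 note: 0% = DMSO wells and 100% = sodium butyrate wells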
Starred values were filed as active, the others as inactive; . = no result given.

SMILES	hcDAF12 agonist	DAX1 inh-1	ssDAF-12 act	DAX1 inh-2	hgDAF12 agonist
Cc1nc(NC(=O)CSc2nnnn2C)sc1C	0.2	0.9	-0.9	1.0	8.1
Cn1c(=O)c(C(=O)c2ccccc2)nc2ccccc21	-1.0	0.1	-0.7	-1.3	-0.4
COc1ccc(C2=CCN(C)C(=O)N2c2ccc([N+](=O)[O-])cc2)cc1	-2.5	-0.3	0.0	.	1.6
COC(=O)[C@]12C[C@H](CC(=O)NCCCCc3ccccc3)C(=O)N(Cc3cccc4ccccc34)C1=C[C@H](C(C)(C)C)O[C@@H]2C	1.1	-0.1	-1.8	.	-1.6
O=C(COC(=O)CNS(=O)(=O)c1ccc(Br)cc1Cl)NCCc1ccccc1	2.3	-4.0	1.4*	-0.3	2.0
Cc1ccccc1CNC(=S)OC1CCC12CCC(c1ccccc1)CC2 (stereo not given)	1.2	-0.2	-1.3	.	-2.0
CCOC(=O)c1nnn(CC(=O)N2N=C(c3ccccc3)CC2c2ccccc2)c1C(=O)OCC (stereo not given)	-0.3	0.1	-0.8	5.1*	-0.6
CCN=C1NC(c2cccc(F)c2)C(C(=O)OC)=C(C)N1Cc1ccccc1C(F)(F)F (stereo not given)	0.4	0.8	-1.8	.	-0.7
Cc1[nH]n(-c2ccccc2)c(=O)c1C(c1cccc([N+](=O)[O-])c1)c1c(C)[nH]n(-c2ccccc2)c1=O	6.7*	-0.1	0.8	-0.4	3.5
c1ccc(Oc2ccc(-c3ccn[nH]3)cc2)cc1	2.7	1.3	0.7	4.6*	8.2
CC(=O)c1c(C)[nH]c(C(=O)NCCc2ccc(Cl)cc2)c1C	-0.7	-0.6	-1.9	-0.1	3.2
COc1ccc(S[C@]2(C(=O)N(C)C)CC(=O)N(c3ccsc3)[C@@H]2c2ccc(OC)cc2)cc1	-1.3	-1.3	-1.5	.	3.3
Cc1cccc(NC(=S)N2CCN(Cc3ccccc3)CC2)c1C	5.9*	0.4	-0.8	-0.8	1.2
O=C(CCNc1cccc(Cl)c1)c1cccs1	3.4	0.8	1.4*	-0.7	4.9
CCOC(=O)[C@]12CCCCC/C=C\1N(CCc1ccc(Cl)cc1)C(=O)[C@H]2CC(=O)NCCC(C)C	-2.7	-0.7	-0.7	.	-1.9
CCOC(=O)c1c(C)[nH]c(C(=O)OCc2ccccc2F)c1C	6.3*	2.6	0.5	5.5*	13.2*
COc1ccc(NC(=O)c2onc(C)c2Cl)cc1	4.8	1.5	0.9*	0.9	8.2
COc1ccc(C)cc1N(C(=O)COc1ccccc1)c1nc2ccccc2s1	6.2*	0.6	0.5	2.5	4.5
O=C1CC(NS(=O)(=O)c2cccnc2)CN1c1ccc(F)cc1 (stereo not given)	0.5	3.9*	-0.7	-0.5	0.2
COC(=O)[C@]12C=CCN1[C@H](c1ccc(Cl)cc1)c1c(c3ccccc3n1S(=O)(=O)c1ccc(C)cc1)C2	2.5	0.3	0.0	.	-2.6
Cc1cc(C(=O)CN2C(=O)c3ccccc3C2=O)c(C)n1Cc1cccs1	3.2	1.2	-1.2	-0.1	6.3
C[C@@H](C(=O)N=c1sc2ccccc2n1C)N1C(=O)C2CC=CCC2C1=O (stereo not given in full)	1.3	0.1	1.0*	-0.9	-1.1
Cc1ccc(-c2cc(N)n(-c3ccccc3)n2)cc1	3.0	2.3	0.5	1.1	11.0*
Cc1c(CC(=O)NCCCC(=O)O)c(=O)oc2c(C)c3oc4c(c3cc12)CCCC4	-1.8	0.3	-0.6	4.9*	-0.1
O=C1N2Cc3ccccc3C2CS(=O)(=O)N1CCc1ccccc1 (stereo not given)	-1.2	1.3	-1.6	.	3.6
SMILES	hcDAF12 agonist	DAX1 inh-1	ssDAF-12 act	DAX1 inh-2	hgDAF12 agonist
COc1ccc(OCC(=O)Nc2c(Cl)ccc3nsnc23)cc1	6.2*	-0.5	-1.3	1.1	0.2
CCOc1ccc(NC(=O)CN2C(=O)c3cccc4cccc2c34)cc1	4.2	2.9	0.0	.	11.8*
Cc1ccc(NCCC(=O)c2cccs2)cc1Cl	4.1	0.8	0.3	0.8	11.8*
C=CCN(C(=O)[C@@H](CCCC)[C@@H](O)c1ccc2ccccc2c1)c1ccccc1	2.3	-0.8	-1.1	.	2.3
CC(C)(C)c1ccc(OCc2ccc(C(=O)NN)o2)cc1	2.3	1.2	0.0	2.3	7.8
COC(=O)[C@]1(C)N[C@H](CN(C)C(=O)c2ccccc2)[C@@H]2C(=O)N(Cc3ccccc3)C(=O)[C@@H]21	2.4	0.0	-1.1	-0.7	2.2
Nc1nc2ccccc2n1C(=O)c1ccccc1	5.6*	3.2	-0.1	-0.6	12.3*
C/C(=N\NC(=O)c1ccccc1C)c1ccc(NC(=O)c2cccs2)cc1	2.1	2.6	-0.5	0.8	11.9*
O=S1(=O)c2c(NCc3ccco3)cccc2Oc2ccccc2CN1Cc1cn(Cc2ccc(Cl)cc2)nn1	-2.9	0.7	-0.9	.	-3.8
